Test results reported in PubChem BioAssay (NCATS).
Values joined by “and” are separate entries in the source; they are usually repeats but may differ in a detail not shown here. Identical values can stand only once. Results filed as inconclusive are left out. Active and inactive are the calls of the source. Unless noted, no rule for the calls is given here.

What was measured:
[1] = biological target: Bile acid receptor (Homo sapiens) (UniProt Q96RI1); experiment: qHTS assay for small molecule antagonists of farnesoid X receptor signaling (AID 588526; calls by dose curve; also: % is scaled to controls: 0 for no effect and ±100 for the full control effect)
Summary of the method: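 Concentration-response titrations were fitted to the Hill equation for half-maximal inhibition and maximal response, with data normalised to 50 uM chenodeoxycholic acid and DMSO control wells. Cells: FXR-UAS-bla HEK293T, dialyzed FBS.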

[2] = biological target: Bile acid receptor (Homo sapiens) (UniProt Q96RI1); experiment: qHTS assay for small molecule agonists of farnesoid X receptor signaling (AID 588527; calls by dose curve;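 also: series mostly up to about 77 µM; 0% = vehicle basal and 100% = reference agonist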); conditions: HEK293T FXR-UAS-bla, beta-lactamase ratio, 16 h; activation: stronger effect = higher value
Summary of the method: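 FXR-UAS-bla HEK293T, 10% dialyzed FBS; cpds up to 92 uM titration, 16 h 37 C; CCF4 dye 2 h RT; fluorescence. Normalized to chenodeoxycholic acid 100 uM (100%) and DMSO (0%); Hill fit gives EC50, efficacy.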

[3] = biological target: Glucocorticoid receptor (Homo sapiens) (UniProt P04150); experiment: qHTS assay for small molecule antagonists of glucocorticoid receptor signaling (AID 588533; active = well fitted inhibition curve with a large enough effect in the signal ratio, with a control signal flat, not every such curve was filed as active; the % refers to the signal ratio;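 also: cells stimulated with 2 nM dexamethasone as agonist; % is scaled to controls: 0 for no effect and ±100 for the full control effect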)
Summary of the method: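 Antagonist-mode qHTS: compound titrations added to GRE-bla HeLa cells, then dexamethasone 2 nM final; 18 h, 37 C. CCF4 FRET fluorescence normalized to dexamethasone and DMSO; IC50 from Hill fit.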

[4] = qHTS assay for small molecule antagonists of peroxisome proliferator-activated receptor delta signaling (AID 588535; active = well fitted inhibition curve with a large enough effect in the signal ratio, with a control signal flat, not every such curve was filed as active; the % refers to the signal ratio;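 as to max response: cells co-treated with a PPAR-delta agonist as stimulator during compound exposure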); conditions: HEK293T PPARd-UAS-bla, beta-lactamase FRET ratio, 18 h; 460 nm channel
Summary of the method: (§1)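 Reporter: UAS-bla under PPAR-delta response element, HEK293T host. Medium: 2% charcoal/dextran FBS. Dosing: titration, 18 hrs, 37 C. Detection: CCF4, 2 hrs RT, 405 ex/460 and 530 em.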

[5] = biological target: Peroxisome proliferator-activated receptor delta (Homo sapiens) (UniProt Q03181); experiment: as above
Summary of the method: as §1

[6] = biological target: Peroxisome proliferator-activated receptor gamma (Homo sapiens) (UniProt P37231); experiment: qHTS assay for small molecule antagonists of peroxisome proliferator-activated receptor gamma signaling (AID 588537; active = well fitted inhibition curve with a large enough effect in the signal ratio, with a control signal flat, not every such curve was filed as active; the % refers to the signal ratio;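 also: reporter cells co-stimulated with 50 nM rosiglitazone agonist during compound treatment; % of control where 0% means no effect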)
Summary of the method: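 We seeded GeneBLAzer HEK293 reporter cells at 3000 per well, allowed 6-6.5 h attachment at 37 C, then co-treated with test compound titrations and 50 nM rosiglitazone overnight (16 h). Inhibition was quantified from 460/530 nm emission ratios.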

[7] = biological target: Thyroid hormone receptor beta (Homo sapiens) (UniProt P10828); experiment: qHTS assay for small molecule antagonists of thyroid hormone receptor beta signaling (AID 588547; active = well fitted inhibition curve with a large enough effect in the signal ratio, with a control signal flat, not every such curve was filed as active; the % refers to the signal ratio;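 also: cells stimulated with 0.4 nM T3 agonist during compound exposure; series mostly up to about 77 µM; % is scaled to controls: 0 for no effect and ±100 for the full control effect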); conditions: TR-UAS-bla HEK293, beta-lactamase ratio, antagonist mode, 18 h
Summary of the method: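 TR-UAS-bla GripTite HEK293 cells in 2% charcoal/dextran FBS medium were preincubated 4 h at 37 C, given compound (0.59 nM to 92 uM) plus 0.4 nM T3 (final) for 18 h, then CCF4 for 2 h at RT; Hill fit gave IC50.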

[8] = qHTS assay for small molecule agonists of the antioxidant response element (ARE) signaling pathway (AID 651741; active = well fitted activation curve with a large enough effect in the signal ratio; the % refers to the signal ratio; also: potency is read from the fitted curve at half-maximal effect; as to activation: % of control where 0% means no effect)
Summary of the method: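 Compounds in DMSO are pinned onto HepG2 ARE-bla cells (2,000/well) that were preincubated 5 h; plates stay 16 h at 37 C, then beta-lactamase activity is detected with LiveBLAzer B/G substrate by fluorescence.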

[9] = qHTS assay for small molecule activators of the human pregnane X receptor (PXR) signaling pathway (AID 720659); also: 0% is about no effect
[10] = biological target: Glucocorticoid receptor (Homo sapiens) (UniProt P04150); experiment: qHTS assay for small molecule agonists of glucocorticoid receptor signaling (AID 588532; active = well fitted curve in the direction sought with a large enough effect in the signal ratio, with a control signal flat; the % refers to the signal ratio;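 also: 100% = dexamethasone at 0.1 µM and 0% = DMSO only wells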); conditions: HeLa MMTV-bla, beta-lactamase ratio, agonist, 18 h; activation: stronger effect = higher value, percent of dexamethasone control, DMSO zero
Summary of the method: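 Titration series, up to 92 uM, applied to GRE-bla HeLa cells for 18 h at 37 C. Detection by CCF4 FRET substrate after 2 h at RT.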

[11] = biological target: Cytochrome P450 3A4 (Homo sapiens) (UniProt P08684); experiment: qHTS Assay for Activators of Cytochrome P450 3A4 (AID 885; active = well fitted curve in the direction sought with a large enough effect; an effect the other way counts as inactive or inconclusive; also: nearly all actives have a fitted effect of over 65% in size)
Summary of the method: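 20nM CYP3A4 + 25uM Luciferin-PPXE (=KM), 200mM KPO4; cpd 10 min RT; NADPH regen, 60 min RT; stop w/ detection buffer, 20 min; luminescence. Normalized to 57 uM ketoconazole.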

[12] = Cell Viability - LYMP2-001 (AID 921; active = well fitted curve in the direction sought with a large enough effect; an effect the other way counts as inactive or inconclusive; also: potency is read from the fitted curve at half-maximal effect; nearly all actives have a fitted effect of over 70% in size)
Summary of the method: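 A lymphoblastoid cell line of human origin was treated with library compounds across a concentration series for 24 hours, and viable cell number was estimated from ATP-driven luciferase light output. Hill modeling gave AC50.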

[13] = MultiTox-Fluor Cytotoxicity Assay - LYMP1-002 - Live Cells (AID 955; active = well fitted curve in the direction sought with a large enough effect; an effect the other way counts as inactive or inconclusive;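 also: potency is read from the fitted curve at half-maximal effect; cells exposed to compound for 16 hours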)
Summary of the method: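 Human lymphoblastoid LYMP1-002 cells, 2500/well, treated 16 h at 37 C in complete medium. Live-cell protease activity via GF-AFC fluorescence (Ex/Em 405/510) after 60 min reagent incubation; AC50 from Hill fits.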

[14] = MultiTox-Fluor Cytotoxicity Assay - LYMP1-002 - Dead Cells (AID 960; active = well fitted curve in the direction sought with a large enough effect; an effect the other way counts as inactive or inconclusive; also: potency is read from the fitted curve at half-maximal effect; nearly all actives have a fitted effect of over 60% in size)
Summary of the method: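 Human lymphoblastoid LYMP1-002 cells, 2500/well, treated 16 h at 37 C; dead-cell protease cleavage of bis-AAF-R110 read by fluorescence (485/520); normalized to DMSO and 15 uM tetraoctylammonium bromide; AC50 from Hill fit.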

[15] = MultiTox-Fluor Cytotoxicity Assay - LYMP1-003 - Dead Cells (AID 961; active = well fitted curve in the direction sought with a large enough effect; an effect the other way counts as inactive or inconclusive; also: potency is read from the fitted curve at half-maximal effect; nearly all actives have a fitted effect of over 70% in size)
Summary of the method: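 Human lymphoblastoid LYMP1-003 cells (2500/well) were treated with compounds for 16 hr at 37 C in complete medium. Dead-cell protease release was read by bis-AAF-R110 fluorescence (Ex/Em 485/520). AC50 came from Hill fits, normalized to DMSO and 15 uM tetraoctylammonium bromide.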

[16] = Cell Viability - LYMP2-003 (AID 965; active = well fitted curve in the direction sought with a large enough effect; an effect the other way counts as inactive or inconclusive;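 also: potency is read from the fitted curve at half-maximal effect; cells exposed to compounds for 24 h before reading; nearly all actives have a fitted effect of over 50% in size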)
Summary of the method: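 qHTS, human lymphoblastoid line, 2500 cells/well, complete medium. 24 h drug, 37 C. ATP-based luminescent readout; Hill-fit AC50.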

[17] = Cell Viability - LYMP2-011 (AID 969; active = well fitted curve in the direction sought with a large enough effect; an effect the other way counts as inactive or inconclusive; also: potency is read from the fitted curve at half-maximal effect; nearly all actives have a fitted effect of over 60% in size)
Summary of the method: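 2500 cells/well in complete medium, compound-treated 24 h at 37 C. Viability read as intracellular ATP by CellTiter-Glo luminescence after 30 min at room temperature. AC50 from Hill fits of qHTS concentration-response data.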

[18] = Cell Viability - LYMP2-013 (AID 970; active = well fitted curve in the direction sought with a large enough effect; an effect the other way counts as inactive or inconclusive; also: potency is read from the fitted curve at half-maximal effect; nearly all actives have a fitted effect of over 55% in size)
Summary of the method: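 Human lymphoblastoid LYMP2-013 cells, 2500/well, treated 24 h at 37 C in complete medium; viability as intracellular ATP by CellTiter-Glo luminescence after 30 min. AC50 from Hill fits of qHTS concentration-response.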

[19] = biological target: Androgen receptor (Homo sapiens) (UniProt P10275); experiment: qHTS assay for small molecule agonists of androgen receptor signaling (AID 588515; active = well fitted curve in the direction sought with a large enough effect in the signal ratio, with a control signal flat; the % refers to the signal ratio; also: % is scaled to controls: 0 for no effect and ±100 for the full control effect); conditions: AR-UAS-bla HEK293, beta-lactamase ratio, agonist 16 h; stronger effect = higher value
Summary of the method: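 EC50 and efficacy came from Hill fits of titrations (up to 92 uM) normalized to 30 nM R1881 as 100% and DMSO as 0%. Compound exposure was 16 h at 37 C on AR-UAS-bla HEK293 cells, with a 405/460/530 nm CCF4 fluorescence read.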

[20] = biological target: Androgen receptor (Homo sapiens) (UniProt P10275); experiment: qHTS assay for small molecule antagonists of androgen receptor signaling (AID 588516; active = well fitted curve in the direction sought with a large enough effect in the signal ratio, with a control signal flat, not every such curve was filed as active; the % refers to the signal ratio; also: % is scaled to controls: 0 for no effect and ±100 for the full control effect)
Summary of the method: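 Compounds tested in titration against 10 nM R1881 in AR-responsive bla reporter HEK 293 cells; CCF4 fluorescence (460/530 nm) after 16 h exposure gave IC50 and efficacy.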

Sequence of Androgen receptor (Homo sapiens) (P10275 whole entry, looked up): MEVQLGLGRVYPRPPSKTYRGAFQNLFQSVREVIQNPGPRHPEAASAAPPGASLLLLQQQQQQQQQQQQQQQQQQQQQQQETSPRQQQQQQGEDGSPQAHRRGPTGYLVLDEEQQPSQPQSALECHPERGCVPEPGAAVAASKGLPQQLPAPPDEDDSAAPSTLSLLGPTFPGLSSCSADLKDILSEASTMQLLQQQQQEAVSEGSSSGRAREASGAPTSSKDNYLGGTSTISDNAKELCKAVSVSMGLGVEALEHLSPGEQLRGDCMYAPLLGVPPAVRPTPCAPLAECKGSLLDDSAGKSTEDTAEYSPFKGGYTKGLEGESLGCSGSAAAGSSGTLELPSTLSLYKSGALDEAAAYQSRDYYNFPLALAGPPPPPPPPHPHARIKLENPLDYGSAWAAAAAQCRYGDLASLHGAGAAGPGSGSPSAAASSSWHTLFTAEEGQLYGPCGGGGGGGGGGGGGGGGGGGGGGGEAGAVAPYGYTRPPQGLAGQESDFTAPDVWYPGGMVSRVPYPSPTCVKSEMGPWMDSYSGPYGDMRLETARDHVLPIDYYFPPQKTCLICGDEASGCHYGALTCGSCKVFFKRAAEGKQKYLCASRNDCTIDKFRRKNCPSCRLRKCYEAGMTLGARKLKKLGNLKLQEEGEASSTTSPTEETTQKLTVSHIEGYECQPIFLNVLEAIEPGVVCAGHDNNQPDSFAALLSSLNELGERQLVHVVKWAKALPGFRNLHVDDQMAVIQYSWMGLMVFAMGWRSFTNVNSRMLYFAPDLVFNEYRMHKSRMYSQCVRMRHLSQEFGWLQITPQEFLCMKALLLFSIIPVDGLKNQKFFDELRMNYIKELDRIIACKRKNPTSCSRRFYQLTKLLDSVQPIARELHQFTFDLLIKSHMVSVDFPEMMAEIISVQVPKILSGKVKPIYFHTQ
Sequence of Peroxisome proliferator-activated receptor gamma (Homo sapiens) (P37231 whole entry, looked up): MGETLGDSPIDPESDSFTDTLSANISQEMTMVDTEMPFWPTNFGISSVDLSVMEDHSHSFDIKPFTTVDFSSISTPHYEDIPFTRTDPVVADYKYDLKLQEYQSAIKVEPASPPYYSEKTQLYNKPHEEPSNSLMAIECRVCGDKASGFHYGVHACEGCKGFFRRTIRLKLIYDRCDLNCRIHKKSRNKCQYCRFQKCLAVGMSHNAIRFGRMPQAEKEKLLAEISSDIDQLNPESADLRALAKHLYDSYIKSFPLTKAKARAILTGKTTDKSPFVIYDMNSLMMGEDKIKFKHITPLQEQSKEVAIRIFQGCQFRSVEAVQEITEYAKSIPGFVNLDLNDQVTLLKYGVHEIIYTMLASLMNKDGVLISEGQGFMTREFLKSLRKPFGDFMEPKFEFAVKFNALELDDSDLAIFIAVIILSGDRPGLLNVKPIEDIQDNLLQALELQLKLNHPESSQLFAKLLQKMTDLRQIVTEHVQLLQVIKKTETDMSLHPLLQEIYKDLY
Sequence of Peroxisome proliferator-activated receptor delta (Homo sapiens) (Q03181 whole entry, looked up): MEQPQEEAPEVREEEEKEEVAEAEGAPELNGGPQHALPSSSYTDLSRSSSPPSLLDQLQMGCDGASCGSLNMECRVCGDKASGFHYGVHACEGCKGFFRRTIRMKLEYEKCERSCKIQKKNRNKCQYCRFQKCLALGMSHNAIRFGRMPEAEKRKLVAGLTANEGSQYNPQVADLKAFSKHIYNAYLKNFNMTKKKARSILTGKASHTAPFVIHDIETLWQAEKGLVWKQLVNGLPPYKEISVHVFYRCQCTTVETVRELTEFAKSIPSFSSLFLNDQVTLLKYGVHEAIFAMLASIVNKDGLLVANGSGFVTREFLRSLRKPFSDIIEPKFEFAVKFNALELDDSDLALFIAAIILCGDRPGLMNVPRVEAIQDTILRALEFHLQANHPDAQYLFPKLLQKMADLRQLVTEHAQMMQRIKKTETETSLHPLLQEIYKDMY
Sequence of Glucocorticoid receptor (Homo sapiens) (P04150 whole entry, looked up): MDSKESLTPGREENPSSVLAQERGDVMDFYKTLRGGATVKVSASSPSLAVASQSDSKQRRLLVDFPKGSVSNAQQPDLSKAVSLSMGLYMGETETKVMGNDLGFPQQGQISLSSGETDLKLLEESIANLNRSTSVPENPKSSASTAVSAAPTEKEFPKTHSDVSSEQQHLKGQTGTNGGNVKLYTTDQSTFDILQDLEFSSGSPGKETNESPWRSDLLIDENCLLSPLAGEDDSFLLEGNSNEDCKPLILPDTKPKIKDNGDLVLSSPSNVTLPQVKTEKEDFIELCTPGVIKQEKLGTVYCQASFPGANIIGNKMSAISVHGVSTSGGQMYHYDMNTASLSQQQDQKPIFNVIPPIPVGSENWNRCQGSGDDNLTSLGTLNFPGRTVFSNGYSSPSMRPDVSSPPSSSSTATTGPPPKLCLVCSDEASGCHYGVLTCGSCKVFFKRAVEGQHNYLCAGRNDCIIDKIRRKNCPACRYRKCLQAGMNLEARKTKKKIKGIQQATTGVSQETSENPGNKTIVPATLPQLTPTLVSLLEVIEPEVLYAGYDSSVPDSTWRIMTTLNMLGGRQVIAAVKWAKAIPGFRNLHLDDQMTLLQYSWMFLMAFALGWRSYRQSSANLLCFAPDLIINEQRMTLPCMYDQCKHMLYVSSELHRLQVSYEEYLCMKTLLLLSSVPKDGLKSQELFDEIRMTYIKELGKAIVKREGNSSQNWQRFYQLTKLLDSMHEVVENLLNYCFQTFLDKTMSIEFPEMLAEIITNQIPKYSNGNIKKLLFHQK
Sequence of Bile acid receptor (Homo sapiens) (Q96RI1 whole entry, looked up): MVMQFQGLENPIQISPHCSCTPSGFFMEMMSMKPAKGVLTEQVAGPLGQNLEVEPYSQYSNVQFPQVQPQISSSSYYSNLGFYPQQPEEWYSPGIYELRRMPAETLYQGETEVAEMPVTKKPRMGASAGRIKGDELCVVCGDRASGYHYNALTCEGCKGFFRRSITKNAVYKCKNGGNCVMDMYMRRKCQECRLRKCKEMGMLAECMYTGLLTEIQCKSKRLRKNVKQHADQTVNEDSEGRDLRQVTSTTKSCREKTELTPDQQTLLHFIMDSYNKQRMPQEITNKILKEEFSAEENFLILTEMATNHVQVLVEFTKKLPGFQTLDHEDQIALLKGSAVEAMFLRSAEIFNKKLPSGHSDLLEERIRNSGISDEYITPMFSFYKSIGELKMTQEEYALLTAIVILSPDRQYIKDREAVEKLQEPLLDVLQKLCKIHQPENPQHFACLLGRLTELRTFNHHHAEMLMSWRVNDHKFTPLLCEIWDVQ
Sequence of Thyroid hormone receptor beta (Homo sapiens) (P10828 whole entry, looked up): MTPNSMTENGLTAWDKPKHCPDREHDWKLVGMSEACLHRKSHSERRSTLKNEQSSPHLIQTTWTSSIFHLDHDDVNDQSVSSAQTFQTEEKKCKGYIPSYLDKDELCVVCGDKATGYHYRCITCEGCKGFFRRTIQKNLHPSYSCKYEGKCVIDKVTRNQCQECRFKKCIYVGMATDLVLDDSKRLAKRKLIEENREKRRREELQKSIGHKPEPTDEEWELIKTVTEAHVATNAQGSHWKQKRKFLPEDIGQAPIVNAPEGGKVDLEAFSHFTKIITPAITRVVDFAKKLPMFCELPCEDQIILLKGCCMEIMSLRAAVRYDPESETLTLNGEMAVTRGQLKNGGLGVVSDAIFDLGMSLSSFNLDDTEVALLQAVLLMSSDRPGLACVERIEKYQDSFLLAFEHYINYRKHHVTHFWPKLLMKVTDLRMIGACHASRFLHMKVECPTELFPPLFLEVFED
Sequence of Cytochrome P450 3A4 (Homo sapiens) (P08684 whole entry, looked up): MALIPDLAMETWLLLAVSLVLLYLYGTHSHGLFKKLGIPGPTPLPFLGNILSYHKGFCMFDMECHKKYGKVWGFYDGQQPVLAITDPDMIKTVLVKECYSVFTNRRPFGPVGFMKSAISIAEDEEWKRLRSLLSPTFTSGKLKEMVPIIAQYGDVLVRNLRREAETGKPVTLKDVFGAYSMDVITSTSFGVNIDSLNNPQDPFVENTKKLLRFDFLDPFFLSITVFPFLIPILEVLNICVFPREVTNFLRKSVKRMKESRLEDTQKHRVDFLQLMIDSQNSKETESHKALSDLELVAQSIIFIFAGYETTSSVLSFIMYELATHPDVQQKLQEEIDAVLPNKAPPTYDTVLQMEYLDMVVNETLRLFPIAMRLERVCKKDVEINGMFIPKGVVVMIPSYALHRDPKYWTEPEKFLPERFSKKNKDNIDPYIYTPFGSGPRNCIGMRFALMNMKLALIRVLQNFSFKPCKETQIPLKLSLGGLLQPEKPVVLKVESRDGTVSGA

CCOP(=O)(O)C(N)=O
57.5%: max response [4]
inactive: Potency [1] | activation [2] 3.28% | Potency [3] | Potency [5] | Potency [6] | activity change % (negative = inhibition) [7] -0.728% | Potency [8] | outcome [9]

O=C(NC(=O)c1c(F)cccc1F)Nc1ccc(OC(F)(F)C(F)OC(F)(F)F)c(Cl)c1 (stereo not drawn)
59.9%: max response [4]
inactive: activation [10] -15.7% | Potency [3] | Potency [5] | activity change % (negative = inhibition) [7] 12.3% | outcome [9]

CCCCC(CC)CO[N+](=O)[O-] (stereo not drawn)
inactive: activation [10] -6.71% | Potency [3] | Potency [5] | Potency [6] | activity change % (negative = inhibition) [7] -3.31% | outcome [9]
-28%: max response [4]

CCCN(CC)CC1COC2(CCC(C(C)(C)C)CC2)O1 (stereo not drawn)
inactive: activation [10] 11.4% | Potency [3] | Potency [5] | Potency [8] | outcome [9]
36.1%: max response [4]

CCOS(=O)(=O)OCC
inactive: activation [10] -9.13% | Potency [3] | Potency [5] | activity change % (negative = inhibition) [7] 3.34% | Potency [8] | outcome [9]
-21.4%: max response [4]

Clc1ccc(C(Cl)(Cl)Cl)cc1
inactive: Potency [1] | activation [2] -1.93% | activation [10] 0.824% | activity change % (negative = inhibition) [7] -0.364% | outcome [9]

Clc1ccc([C@@]2(Cn3cncn3)C[C@H](Br)CO2)c(Cl)c1
inactive: activation [2] -2.3% | activation [10] 2.56% | Potency [3] | Potency [8]

c1cc(OCC2CO2)cc(OCC2CO2)c1 (stereo not drawn)
21.9%: max response [4]
active: Potency [12] 31.6 µM | Potency [13] 31.6 µM | Potency [14] 25.1 µM | Potency [15] 39.8 µM | Potency [16] 25.1 µM | Potency [17] 39.8 µM | Potency [18] 50.1 µM | Potency [8] 29.8 µM
inactive: Potency [11] | activation [19] -20.7% | Potency [20] | activation [2] 0.408% | Potency [5] | Potency [6] | activity change % (negative = inhibition) [7] 15%

CSC(=O)c1c(C(F)F)nc(C(F)(F)F)c(C(=O)SC)c1CC(C)C
97.5%: max response [4]
inactive: activation [10] -2.18% | Potency [5] | Potency [6] | activity change % (negative = inhibition) [7] -31.5%

CCC(C)n1c(=O)[nH]c(C)c(Br)c1=O (stereo not drawn)
inactive: Potency [6] | outcome [9]

CNC(=O)Oc1cc(C)cc(C(C)C)c1
inactive: Potency [5] | Potency [6] | activity change % (negative = inhibition) [7] 4.48% | outcome [9]
-13.9%: max response [4]

CCOP(=S)(OCC)Oc1ccc(S(C)=O)cc1 (stereo not drawn)
-64.2%: max response [4]
inactive: Potency [5] | Potency [6] | activity change % (negative = inhibition) [7] -4.14% | Potency [8]

O=S(=O)(O)C(F)(F)C(F)(F)C(F)(F)C(F)(F)C(F)(F)C(F)(F)F
-35.3% and 95.7%: max response [4]
inactive: Potency [1] | activation [2] -1.09% and 0.298% | activation [10] 2.96% and -3.35% | Potency [3] | Potency [5] | Potency [6] | activity change % (negative = inhibition) [7] 23.1% | outcome [9]

O=C=Nc1ccc(Cl)cc1
-52.1%: max response [4]
inactive: Potency [5] | Potency [6] | activity change % (negative = inhibition) [7] -1.95% | outcome [9]

CN(C)P(=O)(N(C)C)N(C)C
-0.709%: max response [4]
inactive: Potency [5] | activity change % (negative = inhibition) [7] -0.373% | outcome [9]

CCNc1nc(NCC)nc(SC)n1
inactive: Potency [3] | activity change % (negative = inhibition) [7] -6.04% | outcome [9]

O=C(O)c1nc(Cl)ccc1Cl
inactive: Potency [3] | activity change % (negative = inhibition) [7] -7.12% | outcome [9]

Cc1cc(C)nc(NC(=O)NS(=O)(=O)c2ccccc2C(=O)OC2COC2)n1
2.3%: max response [4]
inactive: activation [19] -3.69% | Potency [1] | activation [2] 1.23% | Potency [5] | outcome [9]

CCCN(CCC)c1c([N+](=O)[O-])cc(C(F)(F)F)c(N)c1[N+](=O)[O-]
inactive: activation [2] 9.33%

CC(=O)[C@H]1[C@H](C#N)C[C@H]2[C@@H]3CC=C4C[C@@H](O)CC[C@]4(C)[C@H]3CC[C@@]21C
inactive: activation [2] -2.16% and -0.929% | activity change % (negative = inhibition) [7] 6.3%

Clc1ccc([C@@]2(Cn3cncn3)C[C@@H](Br)CO2)c(Cl)c1
inactive: Potency [1] | activation [2] 3.84% | activation [10] -12.1% | Potency [5] | activity change % (negative = inhibition) [7] 11.5%
-0.908%: max response [4]

Nc1nc(N)nc(Cl)n1
inactive: activation [10] -0.33% and 1.13% | Potency [3] | Potency [6] | activity change % (negative = inhibition) [7] -10% and 5.94% and 4.29% | Potency [8] | outcome [9]

CC1(C)Cc2cccc(O)c2O1
inactive: Potency [6] | activity change % (negative = inhibition) [7] -2.82% | Potency [8] | outcome [9]

O=C(O)C(F)(F)C(F)(F)C(F)(F)C(F)(F)C(F)(F)F
inactive: activation [10] 4.09% | Potency [3] | Potency [5] | Potency [6] | activity change % (negative = inhibition) [7] 8.21% | Potency [8]
-15.9%: max response [4]

CC(C)(C)C(=O)[C@@H](Oc1ccc(Cl)cc1)n1cncn1
inactive: activation [10] 6.65% | Potency [5] | Potency [6] | activity change % (negative = inhibition) [7] -10.6%
38.3%: max response [4]

CC(Oc1ccc(Cl)cc1Cl)C(=O)O (stereo not drawn)
inactive: activation [2] -0.107% | activation [10] 6.74% | Potency [3] | Potency [6] | outcome [9]

Cc1cc(Cl)ccc1OC(C)C(=O)O (stereo not drawn)
36.3%: max response [4]
inactive: Potency [5] | Potency [6] | activity change % (negative = inhibition) [7] -3.04% | Potency [8] | outcome [9]

CCOC(=O)Nc1cccc(OC(=O)Nc2ccccc2)c1
inactive: Potency [3] | Potency [5] | activity change % (negative = inhibition) [7] 5.59%
9.77%: max response [4]
